Molecules are shown by their SMILES. This is part of a sample that, as a whole, favours compounds with a hit. Of some 83,000 tested, about 20% had one in any assay.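 Values shown are percent growth following 48 h exposure of cells in 96-well plates to a single concentration of compound; below 10 was considered active.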 Values without a mark were called inactive. Activity calls are given as the source filed them.

Test systems include NCI-H23 lung; NCI-H226 lung; NCI-H322M lung; HOP-62 NSCLC; NCI-H460 lung; HOP-92 NSCLC; NCI-H522 lung; A549/ATCC NSCLC; 786-0 renal; COLO 205 colon; DU-145 prostate; K-562 leukemia; MALME-3M melanoma; MDA-MB-231 breast; SF-268 CNS; SF-295 CNS; SF-539 CNS; UACC-257 melanoma; M14 melanoma.
Common to all, as to assay: NCI-60 one-dose screen, 48 h (100 = growth as untreated, 0 = no growth, -100 = all killed)
Common to all, as to conditions: 10 µM

As to `CCOC(=O)c1c(CSc2ccccc2)n(C)c2cc(CN(C)C)c(O)c(CN(C)C)c12`, the growth was 33.8% with NCI-H23 lung; 46.6% in the assay with NCI-H226 lung; 47.7% in the assay with NCI-H322M lung; 72.2% in the assay on HOP-62 NSCLC; 34.6% in the assay on NCI-H460 lung; 32.5% in the assay with HOP-92 NSCLC. In addition, the growth in the assay with NCI-H522 lung was 62.4%; in the assay on A549/ATCC NSCLC it was 49.6%; with 786-0 renal, 45.3%; in the assay on COLO 205 colon it was -37.8% (active); in the assay with DU-145 prostate, 60.8%; in the assay with K-562 leukemia it was 19.7%. Also, the growth is -15.3% (active) in the assay on MALME-3M melanoma; 16% in the assay on MDA-MB-231 breast; 71.3% with SF-268 CNS; 46.9% in the assay with SF-295 CNS; 50.5% with SF-539 CNS; 54.3% in the assay on UACC-257 melanoma.

As to `CN(CCO)c1oc(-c2ccccc2)nc1[P+](c1ccccc1)(c1ccccc1)c1ccccc1`, the growth in the assay with NCI-H23 lung was -5.17% (active); in the assay with NCI-H226 lung it was -11.8% (active); in the assay on NCI-H322M lung, 19.8%; in the assay on HOP-62 NSCLC, 13.2%; in the assay on NCI-H460 lung, 6.61% (active); in the assay with HOP-92 NSCLC it was -24.2% (active). In addition, the growth was -9.01% (active) in the assay with NCI-H522 lung; 22.3% in the assay with A549/ATCC NSCLC; 14.2% with 786-0 renal; -59.6% (active) in the assay on COLO 205 colon; 4.07% (active) with DU-145 prostate; 9.88% (active) in the assay with K-562 leukemia. In addition, the growth in the assay with MALME-3M melanoma is -12% (active); with MDA-MB-231 breast, -6.83% (active); in the assay with SF-268 CNS, 11.4%; with SF-295 CNS, -13.8% (active); in the assay on SF-539 CNS it was 8.12% (active); in the assay on UACC-257 melanoma, -3.98% (active). Also, the growth in the assay with M14 melanoma is 12.2%.

Consider `N#Cc1ccc(-c2nn(-c3ccc(C(=O)O)cc3)cc2CNc2cc(Cl)cc(C(F)(F)F)c2)cc1`, for which the growth with NCI-H23 lung was -12.8% (active); with NCI-H226 lung, 4.02% (active); in the assay with NCI-H322M lung it was 36.4%; in the assay with HOP-62 NSCLC, 6.03% (active); in the assay on NCI-H460 lung, 6.19% (active); in the assay with HOP-92 NSCLC it was -26.6% (active). Also, the growth in the assay with NCI-H522 lung was 19.5%; in the assay on A549/ATCC NSCLC it was 29.7%; with 786-0 renal, 11.5%; with COLO 205 colon it was 55.7%; in the assay with DU-145 prostate it was 26.7%; in the assay with K-562 leukemia, 19.4%. For the same compound, the growth with MALME-3M melanoma was 14.7%; with MDA-MB-231 breast, 27.7%; with SF-268 CNS it was 31.9%; with SF-295 CNS it was 9.39% (active); in the assay on SF-539 CNS, -26.4% (active); with UACC-257 melanoma it was 14.9%. In addition, the growth in the assay on M14 melanoma was 11.3%.

`CCNCCCn1c2c(c3cc(OC)c(OC)cc3c1=O)C(=O)c1cc3c(nc1-2)OCO3`: the growth in the assay with NCI-H23 lung was -27.2% (active); in the assay with NCI-H226 lung, -79.7% (active); in the assay with NCI-H322M lung, 35.2%; in the assay on HOP-62 NSCLC, 11.7%; with NCI-H460 lung, -24.7% (active); in the assay with HOP-92 NSCLC, 44.4%. The growth with NCI-H522 lung was 35.8%; with A549/ATCC NSCLC, 21.1%; with 786-0 renal, -71.7% (active); in the assay with COLO 205 colon, 25.7%; with DU-145 prostate, 12.1%; in the assay with K-562 leukemia, -18.2% (active). In addition, the growth is -93.5% (active) in the assay on MALME-3M melanoma; -91.6% (active) with MDA-MB-231 breast; 8.1% (active) with SF-268 CNS; 4.2% (active) in the assay on SF-295 CNS; -44.1% (active) in the assay with SF-539 CNS; 45.4% in the assay on UACC-257 melanoma. In addition, the growth in the assay on M14 melanoma was 0.853% (active).

For `O=C(CNc1nc(-c2ccccc2)cs1)Nc1ccc(Cl)cc1`, the growth with NCI-H23 lung is -93.8% (active); with NCI-H226 lung it was -62.5% (active); in the assay on NCI-H322M lung, -98% (active); in the assay on HOP-62 NSCLC it was -76.1% (active); in the assay with NCI-H460 lung, -51.2% (active); with HOP-92 NSCLC, -71.9% (active). Also, the growth with NCI-H522 lung was -80.2% (active); in the assay with A549/ATCC NSCLC it was -49.8% (active); in the assay with 786-0 renal it was -72.8% (active); in the assay with COLO 205 colon it was -80.1% (active); in the assay with DU-145 prostate it was -93.3% (active); in the assay on K-562 leukemia, -16.4% (active). Moreover, the growth is -90.3% (active) in the assay with MALME-3M melanoma; -94.3% (active) in the assay on MDA-MB-231 breast; -49% (active) with SF-268 CNS; -96.9% (active) in the assay with SF-295 CNS; -98.8% (active) in the assay with SF-539 CNS; -78.8% (active) in the assay on UACC-257 melanoma. Moreover, the growth with M14 melanoma was -90.9% (active).

Regarding `CC1(C)[C@@H](NCO)CC[C@]2(C)[C@H]3C(=O)C=C4[C@@H]5C[C@](C)(CO)CC[C@]5(C)CC[C@@]4(C)[C@]3(C)CC[C@@H]12`, the growth was 66.5% in the assay on NCI-H23 lung; 68% with NCI-H226 lung; 63.1% with NCI-H322M lung; 85.2% in the assay with HOP-62 NSCLC; 0.687% (active) in the assay with NCI-H460 lung; 52% in the assay with HOP-92 NSCLC. The growth is 72.7% with NCI-H522 lung; 60% in the assay on A549/ATCC NSCLC; 42.8% with 786-0 renal; 24.6% in the assay with COLO 205 colon; 79.4% in the assay on DU-145 prostate; 8.51% (active) in the assay on K-562 leukemia. Also, the growth with MALME-3M melanoma was 49%; in the assay on MDA-MB-231 breast it was 44.2%; in the assay with SF-268 CNS, 68.8%; with SF-295 CNS, 2.19% (active); in the assay with SF-539 CNS, 45.4%; in the assay with UACC-257 melanoma, 33.4%.

`COc1ccccc1C(=O)NNC(=O)CSc1nc2c(c(=O)[nH]1)CCCC2`: the growth is 91.4% in the assay with NCI-H23 lung; 83.6% in the assay on NCI-H226 lung; 103% with NCI-H322M lung; 93.5% in the assay with HOP-62 NSCLC; 111% in the assay with NCI-H460 lung; 86.2% in the assay on HOP-92 NSCLC. The growth with NCI-H522 lung was 104%; with A549/ATCC NSCLC, 106%; in the assay on 786-0 renal it was 115%; with COLO 205 colon, 113%; in the assay with DU-145 prostate, 104%; in the assay with K-562 leukemia, 100%. Moreover, the growth is 95.6% in the assay with MALME-3M melanoma; 86.3% in the assay on MDA-MB-231 breast; 101% in the assay on SF-268 CNS; 99.2% in the assay on SF-295 CNS; 101% in the assay with SF-539 CNS; 107% in the assay with UACC-257 melanoma. In addition, the growth in the assay on M14 melanoma is 101%.

For `C/C(=N\N=C\c1ccc(N(C)C)cc1)c1ccc2c(c1)Nc1ccccc1S2`, the growth with NCI-H23 lung was 31.4%; with NCI-H226 lung, 16.8%; in the assay on NCI-H322M lung, 79.5%; in the assay with HOP-62 NSCLC, 62.2%; with NCI-H460 lung it was 25%; in the assay with HOP-92 NSCLC, 59.5%. Also, the growth in the assay on NCI-H522 lung was 48.5%; with A549/ATCC NSCLC it was 50.5%; with 786-0 renal, 67.5%; in the assay with COLO 205 colon, 60.4%; in the assay on DU-145 prostate it was 62%; in the assay with K-562 leukemia, 28.2%. For the same compound, the growth was 49.9% in the assay on MALME-3M melanoma; 52% in the assay with MDA-MB-231 breast; 62.8% with SF-268 CNS; 24.6% with SF-295 CNS; 52.8% in the assay on SF-539 CNS; 64.9% in the assay with UACC-257 melanoma. Also, in the assay on M14 melanoma, the growth was 67.7%.

Values taken from PubChem BioAssay (NCI).
